MITF inh: blocks human microphthalmia-associated transcription factor | O75030 | AlphaScreen MITF homodimerization, bead proximity signal | inhibition, % at 2.6 µM | 650,000 tested, 0.91% active | AID 1259374; in the data active means inhibition above about 50%;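 further: 0% = vehicle wells with protein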
Target sequence (O75030 whole entry, looked up): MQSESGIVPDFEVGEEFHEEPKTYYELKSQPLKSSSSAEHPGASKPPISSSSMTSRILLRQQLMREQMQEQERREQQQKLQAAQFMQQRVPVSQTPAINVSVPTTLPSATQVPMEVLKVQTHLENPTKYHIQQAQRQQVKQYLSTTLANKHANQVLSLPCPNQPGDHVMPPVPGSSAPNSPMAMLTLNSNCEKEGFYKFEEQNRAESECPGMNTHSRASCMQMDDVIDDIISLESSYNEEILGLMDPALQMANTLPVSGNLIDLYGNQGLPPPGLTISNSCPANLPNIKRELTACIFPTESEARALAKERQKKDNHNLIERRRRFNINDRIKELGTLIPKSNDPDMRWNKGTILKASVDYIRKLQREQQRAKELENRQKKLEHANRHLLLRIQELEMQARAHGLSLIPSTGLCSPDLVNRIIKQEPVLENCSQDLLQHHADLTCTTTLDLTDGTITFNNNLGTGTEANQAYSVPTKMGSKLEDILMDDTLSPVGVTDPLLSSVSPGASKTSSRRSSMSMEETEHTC
GPR151 activ: activates the human receptor GPR151; 650,000 tested, 1% active; PathHunter beta-arrestin GPR151 cells, luminescence; activation, % at 11.2 µM; Q8TDV0; in the data active means activation above about 4.9%;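 further: 0% = median of compound wells and 100% = cells with positive control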
TEAD-YAP block: TEAD-YAP interaction inhibition. AID 1259422. HEK-TIYL cells, TEAD-Gal4/YAP UAS-luciferase luminescence. 640,000 tested, 1.4% active. inhibition, % at 9.12 µM; in the data active means inhibition above about 32%;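 further: 0% = median of test compound wells and 100% = reference inhibitor wells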
FBW7 activator: activators of human E3 ligase FBW7; AlphaScreen FBW7–phospho-cyclin E peptide binding, activator screen; normalized activity (activation), % at 26.1 µM; 650,000 tested, 0.13% active; Q969H0; in the data active means normalized activity above about 1.9%;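 further: purified mutant Fbw7 with reduced substrate affinity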
GPR151 confirm: confirmation of human GPR151 activators | shares compounds with GPR151 activ | GPR151 PathHunter beta-arrestin cells, luminescence, 90 min; % of EA-reagent control over plate median | activation, % at 11.2 µM | 6,700 tested, under 10 active;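 active means mean percent activation across replicates above the confirmation screen cutoff of 4.91%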
GPR119 counter: counter-screen for GPR151 activators: effect on human GPR119. shares compounds with GPR151 activ. GPR119 PathHunter beta-arrestin cells, luminescence, 90 min; 0 = compound-well median, 100 = enzyme-acceptor control. activation, % at 11.2 µM. 6,700 tested, 0.3% active;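 active means mean percent activation in the counterscreen above 29.09%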;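 further: counterscreen on off-target GPR119 to flag nonselective hits from the GPR151 activator screen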
* marks the source's active call; other numbers are inactive results; · = not tested or not shown; ! = a repeat was not active. Shown are actives, neighbours in structure and some others; about 3.5% of the full set was active somewhere.

SMILES	MITF inh	GPR151 activ	TEAD-YAP block	FBW7 activator	GPR151 confirm	GPR119 counter
COc1cc(OC)c(CN2CCN(Cc3ccc4c(c3)OCO4)CC2)cc1Br	39.3	3.5	-4.8	0.0	·	·
CCN1C(=O)/C(=C/c2ccc(OCc3ccc(C(=O)O)cc3)cc2)NC1=S	0.3	7.8*	1.6	-0.1	-0.3	-0.4
CCN(CC(=O)Nc1ccc(NC(C)=O)cc1)S(=O)(=O)/C=C/c1ccccc1	5.2	7.4*	-3.1	0.0	0.2	4.2
O=C(COC(=O)CCC(=O)c1ccc(F)cc1)Nc1ccc(F)c(F)c1F	4.2	-0.3	10.7	0.1	·	·
N#Cc1ccc2c(c1)N(Cc1ccccc1F)C(=O)C1CCCN21 (stereo unspecified)	-2.8	1.7	4.8	0.5	·	·
COc1ccccc1CN1CCC2(CCC(CNC(=O)c3ccn(C)n3)O2)CC1 (stereo unspecified)	-3.0	6.4*	3.3	0.2	0.1	-2.5
CCOC(=O)C1=C(N)n2c(s/c(=C/c3ccccc3)c2=O)=C(C(=O)OCC)C1c1ccccc1 (stereo unspecified)	-5.7	-2.1	-9.2	0.1	·	·
COc1cc(CN2CCN(c3ccc(F)cc3)CC2)c([N+](=O)[O-])cc1OC	12.0	-1.2	-20.7	-0.1	·	·
Cc1cccc(CN2C(=O)C3CCCN3c3ccc(C#N)cc32)c1 (stereo unspecified)	0.5	9.4*	-5.5	0.0	-0.4	-6.8
O=C1C(=O)N(CCN2CCOCC2)C(c2cccnc2)/C1=C(/O)c1ccc(Br)cc1 (stereo unspecified)	1.6	-0.6	-5.4	0.4	·	·
COC(=O)CN1C(=O)S/C(=C/c2cc(Cl)cc(OC)c2O)C1=O	6.8	5.2*	-3.7	-0.2	-1.4	-6.9
Cc1cc(NC(=O)c2ccc3c(c2)C(=O)N(c2ccc([N+](=O)[O-])cc2)C3=O)no1	7.4	5.7*	7.5	0.1	-0.6	2.9
O=S(=O)(Nc1ccc(Cl)cc1)c1ccc2ccccc2c1	12.6	-1.0	4.9	0.2	·	·
Cc1cc(Oc2ncnc3c2cnn3-c2ccc(Cl)cc2)ccc1[N+](=O)[O-]	16.8	-1.5	2.6	0.1	·	·
Cn1c(N/N=C\c2cccs2)cc(=O)n(C)c1=O	7.2	6.6*	-0.2	-0.1	0.0	-0.7
COc1cccc(C2Oc3ccccc3C3=C2C(c2cccs2)n2ncnc2N3)c1 (stereo unspecified)	-10.8	0.8	3.6	0.0	·	·
O=c1[nH]c2ccccc2c(O)c1-c1nc2ccccc2c(=O)[nH]1	-9.8	1.4	0.1	-0.1	·	·
Cc1ccc(O)c(-c2cc(C(F)(F)F)nc(-c3ccccc3)n2)c1	4.6	0.1	0.7	0.0	·	·
CN(C)c1cccc(Nc2nc(Nc3ccc4c(c3)OCO4)c3ncn(-c4ccsc4)c3n2)c1	6.6	5.0*	-34.5	0.0	-0.9	-12.9
O=C(Cn1c(-c2ccccn2)nc2ccccc21)Nc1nc2ccccc2s1	-4.7	6.0*	0.9	0.1	0.1	3.6
CC(C)(C)NS(=O)(=O)c1ccc(F)cc1	-4.8	0.6	-2.5	0.0	·	·
Cc1cc(C)cc(NC(=O)C2CC23CCN(Cc2cn(C)nc2C)CC3)c1 (stereo unspecified)	-13.4	-0.6	5.4	-0.1	·	·
O=C(CSc1nc2c(sc(=S)n2-c2ccccc2)c(=O)n1-c1ccccc1)NC1CCCCC1	-6.7	0.4	1.4	0.0	·	·
CN(Cc1ccccc1)C(=O)CCC1CCN(C(=O)C(=O)c2ccccc2)CC1	-7.1	5.2*	-19.3	-0.2	-0.8	2.1
O=C(Cn1c(=O)oc2cc(S(=O)(=O)N3CCCCCC3)ccc21)Nc1ccc(F)cc1	6.7	-0.5	16.5	0.3	·	·
SMILES	MITF inh	GPR151 activ	TEAD-YAP block	FBW7 activator	GPR151 confirm	GPR119 counter
COc1ccccc1N1CCN(C(=O)CSc2nc3ccccc3[nH]2)CC1	9.5	6.0*	8.6	0.0	0.1	1.9
CCCN1C(=O)/C(=C2/C(=O)N(C)c3ccccc32)SC1=S	3.0	-0.1	5.5	-0.1	·	·
O=C(N/N=C/c1ccccc1)c1ccccc1[N+](=O)[O-]	5.0	0.7	-0.4	0.0	·	·
C=CCNC(=S)NNc1nncc2ccccc12	2.2	1.5	-55.9	-0.1	·	·
O=C(NCc1nc(NC2CCCC2)c2cc(Cl)ccc2n1)c1cscn1	0.7	0.5	10.3	0.1	·	·
COc1ccc(C(=O)/C=C/Nc2cccc([N+](=O)[O-])c2)cc1OC	-1.0	8.7*!	-36.5	-0.1	0.4	-8.7
COCCNC(=O)c1ccc(C)c(Cl)c1	1.2	4.9	-8.3	0.1	·	·
CC1CCCCN1Cc1ccc(C(=O)NCc2cnc3ccccc3c2)c(=O)[nH]1 (stereo unspecified)	-1.5	10.8*	18.9	0.1	0.7	7.0
COc1cc(NS(=O)(=O)c2cc(C(=O)O)ccc2OC)cc(OC)c1	2.5	9.2*	10.4	0.2	0.2	7.9
Cc1nc(CNc2nncc(-c3ccc(Cl)cc3)n2)cs1	-0.1	9.4*	-24.3	-0.1	-0.6	2.5
c1c2c(cc3c1OCCO3)C1CN(C2)Cc2cc3c(cc21)OCCO3	6.1	7.4*	9.9	-0.2	0.1	-0.1
CCC(=O)Nc1nc2c(OC)ccc(OC)c2s1	4.6	5.0*	11.8	-0.1	-0.6	2.4
Cc1nc(NC(=O)/C=C/c2ccccc2)sc1C(=O)NCc1ccccc1	1.9	0.9	-4.6	0.2	·	·
Cc1cc(NC(=O)Cc2ccc(F)cc2)ccc1N1CCCC1=O	16.5	5.0*	0.5	0.2	-0.3	0.3
COC(=O)c1cc2sc(C)cc2n1Cc1cc(=O)n2ccccc2n1	-2.5	9.1*	-1.3	0.0	-0.2	2.3
COc1ccc(C=O)cc1Cn1cnc([N+](=O)[O-])n1	0.2	5.5*	8.1	0.0	-0.6	-3.3
Cc1cc(NC(=O)CN2CCN(c3cccc(Cl)c3)CC2)no1	-3.8	2.3	0.6	0.0	·	·
COc1ccc(C(=O)NNC(=O)CSc2ncn[nH]2)cc1	15.2	11.4*	2.1	-0.1	0.0	-2.1
CS(=O)(=O)N(CC(=O)NCc1ccccc1)c1cccc(Cl)c1	15.7	6.1*	6.2	0.8	-0.6	-3.7
CCOc1ccccc1-n1c(=S)sc2c(=O)n(-c3ccc(C)cc3)c(SCC(=O)NCc3ccco3)nc21	-12.4	-0.3	1.7	0.0	·	·
